Experimental data: PubChem BioAssay AID1159580 (chemical genetic matrix, 2015)
The whole screen tested about 5,500 compounds, of which about 2,000 (36%) were called active. Not shown: some 18% with an inconclusive outcome. No stated cut-off is given here; in the data, active means normalized growth mostly below about 0.91 (no sharp cut-off); inconclusive means no clear call, values can overlap the other calls; inactive means mostly above about 0.92. The list shows a part of the results.

Assay: chemical genetic growth profiling, strain panel (AID 1159580);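 further: tested at 20 µM; growth read once vehicle control cultures reached saturation at 30 °C; 1 = growth at the plate median or of vehicle wells; lower values mean less growth of the strain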
Settings: growth OD

Measured: normalized growth

COc1ccc(C[C@H]2NC[C@H](O)[C@H]2OC(C)=O)cc1
active: S. cerevisiae deletion strains, locus YKL160W, strain elf1, hits give low values 0.776 | S. cerevisiae deletion strains, locus YKL190W, strain CNB1, hits give low values 0.206 | S. cerevisiae deletion strains, locus YKR001C, strain vps1, hits give low values 0.367 | S. cerevisiae deletion strains, locus YLL001W, strain dnm1, hits give low values 0.884 | S. cerevisiae deletion strains, locus YLL026W, hits give low values 0.807 | S. cerevisiae deletion strains, locus YLR027C, strain aat2, hits give low values 0.659 | S. cerevisiae deletion strains, locus YLR039C, strain RIC1, hits give low values 0.567 | S. cerevisiae deletion strains, locus YLR058C, strain SHM2, hits give low values 0.61 | S. cerevisiae deletion strains, locus YLR221C, strain rsa3, hits give low values 0.853 | S. cerevisiae deletion strains, locus YLR258W, strain gsy2, hits give low values 0.734 | S. cerevisiae deletion strains, locus YLR262C, strain YPT6 (second series), hits give low values 0.769 | S. cerevisiae deletion strains, locus YLR262C, strain YPT6, hits give low values 0.386 | S. cerevisiae deletion strains, locus YLR268W, strain sec22, hits give low values 0.854 | S. cerevisiae deletion strains, locus YLR330W, strain CHS5, hits give low values 0.87 | S. cerevisiae deletion strains, locus YLR342W, strain FKS1 (second series), hits give low values 0.126 | S. cerevisiae deletion strains, locus YLR342W, strain FKS1, hits give low values 0.412 | S. cerevisiae deletion strains, locus YLR357W, strain rsc2, hits give low values 0.826 | S. cerevisiae deletion strains, locus YLR370C, strain arc18, hits give low values 0.877 | S. cerevisiae deletion strains, locus YLR371W, strain rom2, hits give low values 0.728 | S. cerevisiae deletion strains, locus YLR418C, strain cdc73, hits give low values 0.28 | S. cerevisiae deletion strains, locus YML016C, strain PPZ1, hits give low values 0.625 | S. cerevisiae deletion strains, locus YML032C, strain rad52, hits give low values 0.868 | S. cerevisiae deletion strains, locus YMR058W, strain fet3, hits give low values 0.891 | S. cerevisiae deletion strains, locus YMR125W, strain sto1, hits give low values 0.862 | S. cerevisiae deletion strains, locus YMR205C, strain PFK2, hits give low values 0.692 | S. cerevisiae deletion strains, locus YMR223W, strain ubp8, hits give low values 0.723 | S. cerevisiae deletion strains, locus YMR231W, strain pep5, hits give low values 0.752 | S. cerevisiae deletion strains, locus YMR263W, strain SAP30, hits give low values 0.852 | S. cerevisiae deletion strains, locus YMR307W, strain GAS1, hits give low values 0.237 | S. cerevisiae deletion strains, locus YNL067W, strain RPL9B, hits give low values 0.663 | S. cerevisiae deletion strains, locus YNL128W, strain TEP1, hits give low values 0.353 | S. cerevisiae deletion strains, locus YNL153C, strain GIM3, hits give low values 0.62 | S. cerevisiae deletion strains, locus YNL209W, strain ssb2, hits give low values 0.74 | S. cerevisiae deletion strains, locus YNL233W, strain BNI4, hits give low values 0.582 | S. cerevisiae deletion strains, locus YNL248C, strain rpa49, hits give low values 0.745 | S. cerevisiae deletion strains, locus YNL307C, strain MCK1, hits give low values 0.496 | S. cerevisiae deletion strains, locus YNL322C, strain KRE1, hits give low values 0.0901 | S. cerevisiae deletion strains, locus YNR052C, strain pop2, hits give low values 0.448 | S. cerevisiae deletion strains, locus YOL006C, strain TOP1, hits give low values 0.0919 | S. cerevisiae deletion strains, locus YOL012C, strain htz1 2.18 [resistant] | S. cerevisiae deletion strains, locus YOL147C, strain pex11, hits give low values 0.884 | S. cerevisiae deletion strains, locus YOR001W, strain rrp6, hits give low values 0.891 | S. cerevisiae deletion strains, locus YOR061W, strain CKA2, hits give low values 0.624 | S. cerevisiae deletion strains, locus YOR070C, strain gyp1, hits give low values 0.775 | S. cerevisiae deletion strains, locus YOR083W, strain WHI5, hits give low values 0.657 | S. cerevisiae deletion strains, locus YOR106W, strain vam3, hits give low values 0.345 | S. cerevisiae deletion strains, locus YOR136W, strain idh2, hits give low values 0.914 | S. cerevisiae deletion strains, locus YOR184W, strain ser1, hits give low values 0.463 | S. cerevisiae deletion strains, locus YOR265W, strain rbl2, hits give low values 0.851 | S. cerevisiae deletion strains, locus YOR270C, strain vph1, hits give low values 0.354 | S. cerevisiae deletion strains, locus YOR290C, strain snf2, hits give low values 0.763 | S. cerevisiae deletion strains, locus YPL051W, strain arl3, hits give low values 0.738 | S. cerevisiae deletion strains, locus YPL055C, strain LGE1, hits give low values 0.0822 | S. cerevisiae deletion strains, locus YPL241C, strain CIN2, hits give low values 0.652 | S. cerevisiae deletion strains, locus YPR163C, strain tif3, hits give low values 0.718 | S. cerevisiae deletion strains, locus YPR167C, strain met16, hits give low values 0.807 | S. cerevisiae deletion strains, strain wtn01, hits give low values 0.301 | S. cerevisiae strains, strain wild type, hits give low values 0.117
inactive: S. cerevisiae deletion strains, locus YKL009W, strain mrt4, hits give low values 0.966 | S. cerevisiae deletion strains, locus YKL068W, hits give low values 0.998 | S. cerevisiae deletion strains, locus YKL085W, strain MDH1 (second series), hits give low values 1.01 | S. cerevisiae deletion strains, locus YKL085W, strain MDH1, hits give low values 1.01 | S. cerevisiae deletion strains, locus YKR026C, strain gcn3, hits give low values 0.985 | S. cerevisiae deletion strains, locus YKR091W, strain srl3, hits give low values 1 | S. cerevisiae deletion strains, locus YLL041C, strain sdh2, hits give low values 0.986 | S. cerevisiae deletion strains, locus YLR102C, strain apc9, hits give low values 1.01 | S. cerevisiae deletion strains, locus YLR113W, strain HOG1, hits give low values 0.977 | S. cerevisiae deletion strains, locus YLR320W, strain mms22, hits give low values 0.957 | S. cerevisiae deletion strains, locus YLR384C, strain iki3, hits give low values 1 | S. cerevisiae deletion strains, locus YML120C, strain ndi1, hits give low values 0.98 | S. cerevisiae deletion strains, locus YML124C, strain tub3, hits give low values 0.988 | S. cerevisiae deletion strains, locus YMR078C, strain ctf18, hits give low values 1.02 | S. cerevisiae deletion strains, locus YMR129W, hits give low values 0.961 | S. cerevisiae deletion strains, locus YNL071W, strain lat1, hits give low values 0.975 | S. cerevisiae deletion strains, locus YNL183C, strain NPR1, hits give low values 0.97 | S. cerevisiae deletion strains, locus YNL250W, strain rad50, hits give low values 0.986 | S. cerevisiae deletion strains, locus YNL271C, strain bni1, hits give low values 0.995 | S. cerevisiae deletion strains, locus YNL298W, strain CLA4, hits give low values 0.98 | S. cerevisiae deletion strains, locus YNL322C, strain KRE1 (second series), hits give low values 1.01 | S. cerevisiae deletion strains, locus YNR049C, strain mso1, hits give low values 1 | S. cerevisiae deletion strains, locus YOR069W, strain VPS5, hits give low values 0.973 | S. cerevisiae deletion strains, locus YOR080W, strain dia2, hits give low values 0.952 | S. cerevisiae deletion strains, locus YOR144C, strain elg1, hits give low values 1.01 | S. cerevisiae deletion strains, locus YOR231W, strain MKK1, hits give low values 0.954 | S. cerevisiae deletion strains, locus YOR316C, strain cot1, hits give low values 0.993 | S. cerevisiae deletion strains, locus YPL078C, strain atp4, hits give low values 0.919 | S. cerevisiae deletion strains, locus YPL106C, strain sse1, hits give low values 0.873 | S. cerevisiae deletion strains, locus YPL240C, strain hsp82, hits give low values 0.942 | S. cerevisiae deletion strains, locus YPL256C, strain CLN2, hits give low values 0.947 | S. cerevisiae deletion strains, locus YPR119W, strain clb2, hits give low values 1.07 | S. cerevisiae deletion strains, locus YPR141C, strain kar3, hits give low values 0.986
